# Reference: PubChem BioAssay (NCATS)
# Unmarked numbers belong to inactive results. Inconclusive results are not listed. Where a call stands in place of a potency, no number is given. Active and inactive are the calls of the source. Unless noted, calls follow the shape of the dose curve; as a rule, active = well fitted curve in the direction sought with a large enough effect; inconclusive = small, poorly fitted or top-dose-only effect, or another doubt; inactive = no such curve, though single readings can be large; an effect the other way counts as inactive or inconclusive.
# Tests used:
# [1] = Stat Signaling Pathway (AID 446; active = well fitted curve in either direction with a large enough effect, not every such curve was filed as active;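 also: ME-180 cervical cancer cells given 40 pM IL-6 alongside compound; SIE-controlled beta-lactamase reporter measured as 460/530 nm FRET emission ratio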)
# Summary of the method: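 ME-180 cells carrying a SIE-driven beta-lactamase reporter are stimulated with 40 pM IL-6 for 5 h at 37C in the presence of compound. The 460/530 nm FRET substrate ratio is read after 2.5 h at RT. Data are normalised to 300 pM IL-6 and to 125 nM JAK inhibitor controls.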
# [2] = qHTS Assay for Identification of Small Molecule Agonists for Thrombopoietin (TPO) Signaling Pathway (AID 917)
# Summary of the method: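 Murine Ba/F3 cells expressing human TPO receptor and GPIIb-promoter luciferase, IL-3-starved overnight, given compound plus TPO at 26 pM (EC50). After 24 h at 37 C, 5% CO2, luminescence read.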
# [3] = target: Muscarinic acetylcholine receptor M1 (Rattus norvegicus) (UniProt P08482); test: qHTS Assay for Antagonists of Acetylcholine Muscarinic M1 Receptor: Kinetic Measurement of Intracellular Calcium Response (AID 943); also: nearly all actives have a fitted effect of over 75% in size; also: potency is read from the fitted curve at half-maximal effect
# Chain of Muscarinic acetylcholine receptor M1 (Rattus norvegicus) (P08482 whole entry, looked up): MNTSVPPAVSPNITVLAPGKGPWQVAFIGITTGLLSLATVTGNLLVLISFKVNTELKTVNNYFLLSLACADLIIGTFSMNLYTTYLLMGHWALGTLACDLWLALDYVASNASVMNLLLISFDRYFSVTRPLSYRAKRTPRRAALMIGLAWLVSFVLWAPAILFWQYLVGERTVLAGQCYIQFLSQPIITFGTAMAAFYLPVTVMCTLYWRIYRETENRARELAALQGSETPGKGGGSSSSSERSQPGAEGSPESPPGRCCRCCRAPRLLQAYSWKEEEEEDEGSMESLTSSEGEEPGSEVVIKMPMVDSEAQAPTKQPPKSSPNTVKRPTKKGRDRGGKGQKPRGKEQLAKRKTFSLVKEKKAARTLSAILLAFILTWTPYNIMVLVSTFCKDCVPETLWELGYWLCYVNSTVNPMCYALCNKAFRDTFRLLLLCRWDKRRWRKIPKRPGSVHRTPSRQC
# Summary of the method: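 Rat M1-CHO cells, 2000/well, overnight → Fluo-4 no-wash dye with probenecid, 1 h 37C → compound 10 min, room temp → basal read 6 s → carbachol EC80 (100 nM) → 4 min kinetic read; peak/basal.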
# [4] = target: Muscarinic acetylcholine receptor M1 (Rattus norvegicus) (UniProt P08482); test: qHTS Assay for Antagonists of Acetylcholine Muscarinic M1 Receptor: Measurement of IP-One Response (AID 944); also: nearly all actives have a fitted effect of over 75% in size; also: potency is read from the fitted curve at half-maximal effect
# Summary of the method: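 M1-CHO (rat), 2000 cells/well, overnight recovery; cpd 10 min; carbachol EC80 (200 nM), 30 min, HEPES buffer + 50 mM LiCl pH 7.4; IP-One HTRF, Ex 337, Em 620/665 nm.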
# [5] = target: Cytochrome P450 3A4 (Homo sapiens) (UniProt P08684); test: qHTS Assay for Inhibitors and Substrates of Cytochrome P450 3A4 (AID 884); also: series mostly up to about 57 µM; nearly all actives have a fitted effect of over 50% in size
# Chain of Cytochrome P450 3A4 (Homo sapiens) (P08684 whole entry, looked up): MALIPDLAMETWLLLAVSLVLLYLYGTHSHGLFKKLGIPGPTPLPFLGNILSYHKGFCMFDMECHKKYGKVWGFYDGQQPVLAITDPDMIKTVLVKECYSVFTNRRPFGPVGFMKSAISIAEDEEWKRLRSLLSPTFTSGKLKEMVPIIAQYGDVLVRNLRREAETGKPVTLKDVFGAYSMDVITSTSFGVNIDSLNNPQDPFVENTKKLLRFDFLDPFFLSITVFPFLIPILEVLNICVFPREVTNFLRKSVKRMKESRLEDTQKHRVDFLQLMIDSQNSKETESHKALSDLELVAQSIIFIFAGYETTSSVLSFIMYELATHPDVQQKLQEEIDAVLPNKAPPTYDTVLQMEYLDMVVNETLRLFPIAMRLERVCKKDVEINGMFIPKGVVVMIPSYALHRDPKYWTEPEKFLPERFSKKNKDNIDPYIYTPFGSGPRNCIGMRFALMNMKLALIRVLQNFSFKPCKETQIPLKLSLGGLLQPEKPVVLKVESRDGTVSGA
# Summary of the method: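 20 nM human CYP3A4 with 25 uM Luciferin-PPXE (at KM) in 200 mM KPO4, preincubated 10 min with compound; NADPH regeneration started a 60 min RT reaction. Luciferin detected by luminescence, normalized to 57 uM ketoconazole as full inhibition.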
# [6] = target: Cytochrome P450 3A4 (Homo sapiens) (UniProt P08684); test: qHTS Assay for Activators of Cytochrome P450 3A4 (AID 885); also: nearly all actives have a fitted effect of over 65% in size
# Summary of the method: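 Human CYP3A4 (20 nM) with Luciferin-PPXE at 25 uM (its KM) in 200 mM KPO4; 10 min compound preincubation, then NADPH regeneration and 60 min reaction at RT. Luciferin read by luminescence; normalized to 57 uM ketoconazole full inhibition.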
# [7] = target: Cytochrome P450 2C9 (Homo sapiens) (UniProt P11712); test: qHTS Assay for Inhibitors and Substrates of Cytochrome P450 2C9 (AID 883); also: nearly all actives have a fitted effect of over 60% in size; also: potency is read from the fitted curve at half-maximal effect
# Chain of Cytochrome P450 2C9 (Homo sapiens) (P11712 whole entry, looked up): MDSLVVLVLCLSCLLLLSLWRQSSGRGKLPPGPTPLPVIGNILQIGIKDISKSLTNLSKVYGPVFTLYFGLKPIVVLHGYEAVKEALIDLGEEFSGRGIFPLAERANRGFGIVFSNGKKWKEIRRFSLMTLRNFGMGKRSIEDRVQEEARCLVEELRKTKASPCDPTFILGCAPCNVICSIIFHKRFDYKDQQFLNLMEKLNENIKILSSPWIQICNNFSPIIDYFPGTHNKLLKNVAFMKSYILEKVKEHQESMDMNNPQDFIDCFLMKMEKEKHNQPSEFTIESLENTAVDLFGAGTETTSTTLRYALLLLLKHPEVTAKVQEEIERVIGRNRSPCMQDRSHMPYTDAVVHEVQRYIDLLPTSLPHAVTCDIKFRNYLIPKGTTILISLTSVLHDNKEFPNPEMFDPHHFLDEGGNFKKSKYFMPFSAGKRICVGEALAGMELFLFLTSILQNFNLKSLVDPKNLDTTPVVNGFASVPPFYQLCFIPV
# Summary of the method: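 Human CYP2C9 (10nM) with Luciferin-H at 100uM (its KM) in 25mM KPO4; compound preincubated 10 min at 37C, then NADPH regeneration for 60 min at 37C. Luciferin read by luminescence after detection reagent; normalized to 57uM sulphaphenazole as full inhibition.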
# [8] = test system: Zika virus NS2B-NS3 protease (linked construct); test: Primary screen NINDS Rhodamine qHTS for Zika virus inhibitors (AID 1347160); also: nearly all actives have a fitted effect of over 55% in size
# Summary of the method: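 Purified NS2B-NS3 protease with the NS2B hydrophilic domain joined by a flexible linker (25 nM) in 10 mM Tris-HCl pH 8.0, 0.01% Tween 20, preincubated 15 min at RT with compound; Rhodamine110 peptide substrate 1.5 µM; fluorescence change over 15 min; 4-parameter Hill fit.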
# [9] = HPAF-II Cancer Cell Toxicity qHTS against the NCATS CANVASS Library (AID 1347346); also: series mostly up to about 38 µM; nearly all actives have a fitted effect of over 55% in size
# Summary of the method: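 Luminescence from CellTiter-Glo, added after 72 h compound exposure and a 15 min room-temperature incubation, served as the viability readout. HPAF-II cells (1000/well) received an 11-point concentration series.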
# [10] = OV-SAHO Cancer Cell Toxicity qHTS against the NCATS CANVASS Library (AID 1347348); also: series mostly up to about 38 µM; nearly all actives have a fitted effect of over 55% in size
# Summary of the method: (§1)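 1000 cells/well; 4 h settle; 11-pnt titration; 72 h, 37 degrees C, 5% CO2; CellTiter-Glo, 15min RT; luminescence read.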
# [11] = Panc-1005 Cancer Cell Toxicity qHTS against the NCATS CANVASS Library (AID 1347349); also: series mostly up to about 38 µM; nearly all actives have a fitted effect of over 60% in size
# Summary of the method: as §1
# [12] = U-118MG Cancer Cell Toxicity qHTS against the NCATS CANVASS Library (AID 1347351); also: series mostly up to about 38 µM
# Summary of the method: as §1
# [13] = A2780 Cisplatin Sensitive Ovarian Cancer Cell Toxicity qHTS against the NCATS CANVASS Library (AID 1347353); also: nearly all actives have a fitted effect of over 60% in size
# Summary of the method: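 Luminescent ATP content (ATPLite, 10 min at room temperature) served as the read-out after cells had been exposed to compounds for 72 hours at 37 °C. Dosing followed an 11-point concentration series.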
# [14] = UWB1.289-WTBRCA1 Cancer Cell Toxicity qHTS against the NCATS CANVASS Library (AID 1347354)
# Summary of the method: (§2)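 Luminescent ATP read-out (CellTiter-Glo, 15min at room temperature) measures survival after cells face an 11-point compound series for 72 hours at 37 degrees C/5% CO2.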
# [15] = HEK-293 Cancer Cell Toxicity qHTS against the NCATS CANVASS Library (AID 1347355); also: series mostly up to about 46 µM; nearly all actives have a fitted effect of over 65% in size
# Summary of the method: as §2
# [16] = HPAF-II 24hr Apoptosis Induction qHTS against the NCATS CANVASS Library (AID 1347356)
# Summary of the method: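 Luminescent caspase-3/7 signal (DEVD substrate, Caspase-Glo) served as read-out, taken 15 min after reagent addition to HPAF-II cells exposed 24 h to compounds.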
# [17] = HEK293 18hr Apoptosis Induction qHTS against the NCATS CANVASS Library (AID 1347357)
# Summary of the method: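 HEK293 cells (500/well, DMEM + 10% FBS) treated with an 11-point series for 18 h at 37 degrees C. Caspase-3/7 activity read by Caspase-Glo luminescence after 15 min at room temperature.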
# [18] = HEK293 24hr Apoptosis Induction qHTS against the NCATS CANVASS Library (AID 1347359)
# Summary of the method: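 HEK293 cells, 500 per well, exposed to an 11-point compound series for 24 hours at 37 degrees C. Caspase 3/7 activity read by Caspase-Glo luminescence (DEVD substrate) after 15 min at room temperature.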
# [19] = HPAF-II 18hr Apoptosis Induction qHTS against the NCATS CANVASS Library (AID 1347360)
# Summary of the method: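 HPAF-II cells at 500/well were exposed for 18 h at 37 C to an 11-point compound series. Caspase-3/7 activity was read by Caspase-Glo luminescence after 15 min at RT.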
# [20] = HEK293 12hr Apoptosis Induction qHTS against the NCATS CANVASS Library (AID 1347361)
# Summary of the method: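 HEK293 cells (500/well) were exposed to an 11-point qHTS concentration series for 12 hours at 37 degrees C. Caspase-3/7 activity was then read by DEVD-substrate luciferase luminescence after 15 min at room temperature.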
structure (smiles),measurement,setting,value
CC(C)(C)c1o[nH]c(=O)c1C[C@H](N)C(=O)O,outcome,[1],inactive
same,outcome,[2],inactive
same,Potency,[3],inactive
same,Potency,[4],inactive
CC[C@]1(C2=NCCN2)Cc2ccccc2O1,Potency,[4],inactive
N[C@@]1(C(=O)O)CC[C@H](C(=O)O)C1,Potency,[5],inactive
same,outcome,[2],inactive
same,Potency,[3],inactive
same,Potency,[4],inactive
C=C(C)CN1CC[C@@]23c4c5ccc(O)c4O[C@H]2c2[nH]c4ccccc4c2C[C@]3(O)[C@@H]1C5,Potency,[6],inactive
CN1C(=O)CCS(=O)(=O)[C@H]1c1ccc(Cl)cc1,Potency,[7],inactive
same,Potency,[5],inactive
same,outcome,[2],inactive
same,Potency,[3],inactive
same,Potency,[4],inactive
C=C(C)[C@H]1CN[C@H](C(=O)O)[C@@H]1CC(=O)O,Potency,[5],inactive
same,Potency,[4],inactive
N#CC(C#N)=Cc1ccc([N+](=O)[O-])c(O)c1,Potency,[6],inactive
same,outcome,[2],inactive
same,Potency,[3],inactive
same,Potency,[4],inactive
Cc1o[nH]c(=O)c1C[C@H](N)C(=O)O,outcome,[2],inactive
same,Potency,[4],inactive
CN1C[C@H](CNC(=O)OCc2ccccc2)C[C@H]2c3cccc4c3c(cn4C)C[C@@H]21,outcome,[1],inactive
N[C@H](CP(=O)(O)O)C(=O)O,Potency,[7],inactive
same,outcome,[2],inactive
same,Potency,[3],inactive
same,Potency,[4],inactive
c1ccc2c(c1)OC[C@@H](C1=NCCN1)O2,Potency,[3],inactive
same,Potency,[4],inactive
O=C1NCN(c2ccccc2)C12CCN(C[C@H]1COc3ccccc3O1)CC2,outcome,[2],inactive
same,Potency,[3],inactive
same,Potency,[4],inactive
CN1CCN(C(=O)O[C@@H]2c3nccnc3C(=O)N2c2ccc(Cl)cn2)CC1,Potency,[7],inactive
O=C1CC[C@@]2(O)[C@H]3Cc4ccc(O)c5c4[C@@]2(CCN3CC2CC2)[C@@H]1O5,outcome,[2],inactive
same,Potency,[4],inactive
CCN1C[C@]2(COC(=O)c3ccccc3N3C(=O)C[C@H](C)C3=O)CC[C@H](OC)[C@@]34[C@@H]5C[C@H]6[C@H](OC)[C@H]5[C@](O)(C[C@@H]6OC)[C@@](O)([C@@H](OC)[C@@H]23)[C@@H]14,Potency,[7],inactive
COc1ccc(CNC(=O)/C=C\c2ccc3[nH]cc(CCN(C)C)c3c2)cc1,Potency,[7],inactive
same,Potency,[6],inactive
same,outcome,[2],inactive
same,Potency,[4],inactive
O=C(/C=C\c1ccc(Cl)cc1)N[C@@]12CCC(=O)[C@@H]3Oc4c(O)ccc5c4[C@@]31CCN(CC1CC1)[C@@H]2C5,Potency,[6],inactive
CCOC(=O)c1ncn2c1[C@H]1CCCN1C(=O)c1cc(OC)ccc1-2,Potency,[7],inactive
same,Potency,[5],inactive
same,outcome,[2],inactive
same,Potency,[3],inactive
same,Potency,[4],inactive
CN1[C@@H]2CC[C@H]1CC(O[C@@H](c1ccccc1)c1ccc(Cl)cc1)C2 (stereo partly drawn),Potency,[6],inactive
same,Potency,[3],0.02 µM (active)
same,Potency,[4],0.0126 µM (active)
O=C1C2CCN(CC2)C1(CO)CO,"activity, negative = inhibition",[1],4.51% [at 7.69 µM]
same,Potency,[7],0.0631 µM (active)
CS(=O)(=O)Nc1ccc(Cc2noc(-c3ccc4[nH]cc(CCN)c4c3)n2)cc1,Potency,[6],inactive
C/C(O)=C(/C#N)C(=O)Nc1cc(Br)ccc1Br,Potency,[7],7.94 µM (active)
same,outcome,[2],inactive
same,Potency,[3],inactive
NC[C@H](CP(=O)(O)O)c1ccc(Cl)cc1,outcome,[1],inactive
same,Potency,[5],inactive
same,outcome,[2],inactive
same,Potency,[3],inactive
same,Potency,[4],inactive
COC(=O)CN1CN(c2ccccc2)C2(CCN(Cc3ccc4ccccc4c3)CC2)C1=O,Potency,[7],inactive
COC(=O)N1CCN(C(=O)Cc2ccc(Cl)c(Cl)c2)[C@H](CN2CCCC2)C1,outcome,[1],inactive
same,outcome,[2],inactive
same,Potency,[4],inactive
NC(=NCCc1ccc(I)cc1)SCCCc1cnc[nH]1,Potency,[6],inactive
Cn1cc(C(=O)C(=O)N[C@H]2CN3CCC2CC3)c2ccccc21,Potency,[7],inactive
S=C=Nc1cccc(C2(N3CCCCC3)CCCCC2)c1,Potency,[7],inactive
same,Potency,[6],inactive
COC1=CC(=O)OC(/C=C/c2ccccc2)C1 (stereo not drawn),outcome,[1],inactive
N[C@H](C(=O)O)c1cc(=O)[nH]o1,Potency,[7],inactive
same,Potency,[5],inactive
same,outcome,[2],inactive
same,Potency,[3],inactive
same,Potency,[4],inactive
CC(=O)N[C@H]1CCN2CCC[C@H]12,Potency,[8],inactive
same,Potency,[9],inactive
same,Potency,[10],inactive
same,Potency,[11],inactive
same,Potency,[12],inactive
same,Potency,[13],inactive
same,Potency,[14],inactive
same,Potency,[15],inactive
same,outcome,[16],inactive
same,Potency,[17],inactive
same,Potency,[18],inactive
same,outcome,[19],inactive
same,Potency,[20],inactive
